53 molecules from ChEMBL document CHEMBL3988442, “University of Dundee, Small-Polar-MMV Screening Library” (2021) can be followed below.

Screen size: about 48,000 compounds; about 13,000 (27%) showed an effect of 50% or more. Some of the results follow.

This test has as its system Wolbachia pipientis. Nature of the test: Anti-Wolbachia Cell-Based Screen. The test is classed as functional. Set-up: scale not given: in the data most compounds retested in dose-response had high values. To be noted: 5 µM.
Consider `Cn1nc(C2CCCC2)c(-c2ccc3c(c2)OCO3)c1N`, for which the “Percent Effect” value was -8.229%. Then `Cc1cc(N2CCOCC2)ccc1NC(C)c1nc(C(C)C)no1` (stereo not drawn), with 89%. Regarding `Cc1noc2nc3c(c(C(=O)/N=c4\[nH]nc(C(C)C)s4)c12)CCC3`, the “Percent Effect” value was determined as 96.48%. Then `COc1ccc2c(c1)CC(NCCCn1nc(C)nc1C)CC2` (stereo not drawn), with 101%; and `Cc1cccc(S(=O)(=O)NCC(C)N2CCN(C)CC2)c1Cl` (stereo not drawn), with -7.911%; and `CC(C)CC(C)N(C)Cc1nnc(-c2ccco2)o1` (stereo not drawn), with 9.065%. Turning to `COCC(=O)N1CC[C@@H]2O[C@H](COCc3csc(C)n3)CC[C@@H]21`, the “Percent Effect” value is given as 4.421%. Then `Cc1ncsc1C(=O)NC1CCN(c2ncccc2C#N)CC1`, with 3.03%. As for `CC(C)(C)C(=O)N1CCCC1c1nc(O)cc(-c2ccccn2)n1` (stereo not drawn), the “Percent Effect” value is on record as -2.189%. Then `Cc1cc(C(=O)N2CCOC(c3ccc(Cl)c(Cl)c3)C2)[nH]n1` (stereo not drawn), with -12.35%; and `COc1ccc(F)cc1S(=O)(=O)N1CCN(CCn2ccnc2)CC1`, with 123.5%; and `O=C(C1CCCOC1)N(CC(F)F)c1cccc(Cl)c1` (stereo not drawn), with -10.1%.

Regarding `O=C(c1ccc(C(F)(F)F)cc1)C1CCCN(C(=O)Cn2cnnn2)C1` (stereo not drawn), the “Percent Effect” value is given as -1.796%. Then `c1ccc(-c2nnc3sc(CCN4CCCC4)nn23)cc1`, with 117%; and `Cc1nc(CN2CCO[C@H]3CN(C(=O)c4cccn4C)C[C@H]32)cs1`, with 4.285%; and `CCCn1cnc2c1CN(C(=O)c1ccc(F)cc1)[C@H](C(=O)OC)C2`, with 6.422%. With `Cc1nc(O)cc(C2CCN(C(=O)C(C)Cn3nc(C)nc3C)CC2)n1` (stereo not drawn), the “Percent Effect” value was -10.44%. Then `Cn1c(CN2CCOCC2)cc(=O)c(O)c1CN1CCCCC1`, with 117.1%. Then `O=C(O)C(F)(F)F.O=C(c1cnccn1)N1CCN2C[C@H](OCc3ccccc3F)C[C@H]2C1`, with 4.203%; and `Cn1cc(CNc2ncnc3c2CCN(Cc2ccsc2)CC3)cn1`, with 1.057%. Then `COCCOc1ccc(NC(=O)C2CC(=O)N(C(C)C)C2)cn1` (stereo not drawn), with 102.1%; and `NCCO[C@H]1C[C@@H](O)C12CCN(C(=O)COc1cccc(Cl)c1)CC2`, with -10.97%; and `Cc1noc(OCc2csc(C)n2)n1`, with 2.505%.

On to `c1cn(CC2CC2)c(C2CCN(CCC3CCOC3)CC2)n1` (stereo not drawn), for which the “Percent Effect” value is listed as -2.095%. Turning to `Cc1ccc(CN2CC[C@H]3CO[C@H](CN4CCN(C)CC4)[C@H]3C2)o1.O=C(O)C(F)(F)F.O=C(O)C(F)(F)F.O=C(O)C(F)(F)F`, the “Percent Effect” value came out at -46.51%.

`CN(C)C(=O)c1ccc(-c2cscn2)cc1`: the “Percent Effect” value is listed as -9.809%. Turning to `O=C(O)CN1CCc2onc(C(c3ccccc3)c3ccccc3)c2C1`, the “Percent Effect” value is recorded as -16.17%.

In the case of `COc1ccc(F)cc1C(=O)N(C)Cc1cc(C)on1`, the “Percent Effect” value came to 2.319%. Then `CCc1noc(CN(C)Cc2ccc(N3CCCCC3)cc2)n1`, with 6.491%. Consider `O=C(CCc1ccc(F)cc1)NS(=O)(=O)c1ccc2c(c1)OCCO2`, for which the “Percent Effect” value is reported as -1.397%. For the molecule `CCC1c2cccn2CCN1S(=O)(=O)N1CCOCC1` (stereo not drawn), the “Percent Effect” value was found to be 79.2%. Then `Cn1ccnc1CN1C(=O)CO[C@H]2CN(CCCc3ccccc3)C[C@H]21`, with -23.58%; and `Cc1csc2c(N3CCC(NCCCc4cnn(C)c4)CC3)ncnc12`, with -7.863%; and `O=C(CNc1ccccc1S(=O)(=O)C(F)F)NCc1ccco1`, with 0.5887%.

With `Cc1ncccc1NC(=O)c1nc2c(n1C)CCN(C(=O)C1CC1)C2`, the “Percent Effect” value is on record as 102%.

Take `CSCC[C@H](NC(C)=O)C(=O)N(C)Cc1ccc(-n2cccn2)cc1`: the “Percent Effect” value was -22.5%. Then `O=C(COc1ccc(Br)cc1F)Nc1cn[nH]c1`, with -2.369%; and `CC1CN(c2ncnc3cccc(F)c23)CCO1` (stereo not drawn), with -3.165%; and `NC(=O)C(NCc1ccc(Cl)s1)c1ccccc1` (stereo not drawn), with -5.898%. For `CC(C(=O)NCc1ccnc(N(C)C)c1)n1cncn1` (stereo not drawn), the “Percent Effect” value is -16.73%. Then `Cc1noc(C)c1-c1cccc(CC2CCN(C(=O)CCC(=O)O)C2)n1` (stereo not drawn), with 2.064%; and `CCNC(=O)C1CCCN(c2ccc3ccc(F)cc3n2)C1` (stereo not drawn), with 95.98%. Regarding `COc1ccc2cc(-c3n[nH]cc3CN3CCSCC3)ccc2c1`, the “Percent Effect” value was found to be -6.074%. In the case of `CCOC(C)C(=O)NS(=O)(=O)c1cccc2cc(C)cnc12` (stereo not drawn), the “Percent Effect” value is 6.301%.

In the case of `O=C(NC[C@H]1OC[C@@H]2CCN(c3ncccn3)C[C@@H]21)c1ccnnc1`, the “Percent Effect” value is on record as 8.157%. For the molecule `CNc1ncc(CN(C)C(=O)[C@@]23CNC[C@@H]2CN(C2CCCC2)C3)cn1`, the “Percent Effect” value is reported as 3.616%. Then `COc1ccccc1C(=O)NC(c1ccccn1)[C@H]1CC[C@H](CN)CC1` (stereo partly drawn), with 100.4%; and `CCc1c(C(=O)N2CCC(CC(N)=O)CC2)cnn1C(C)(C)C`, with 114.3%. Regarding `COc1cccc(NC(=O)CC2Cn3ncnc3NC2=O)c1` (stereo not drawn), the “Percent Effect” value stood at 110.1%. Then `CS(=O)(=O)N1Cc2cnn(CC3CC3)c2C(COCC2CC2)C1.O=C(O)C(F)(F)F` (stereo not drawn), with -10.17%; and `NC(=O)c1cc2c(nc1CCOCc1ccccc1)CCC2`, with 91.73%. Then `CCc1nccn1CCCn1ccnc1-c1[nH]cnc1C`, with 10.91%; and `N#Cc1cccc(CN2C[C@@H](F)[C@@H](OCc3nc4cnccc4[nH]3)C2)c1`, with -8.923%.
